Sampled rows, rich in hits. Any-hit rate of the full collection: about 6.9%.
Cy5 interf NS3h: Cy5 fluorescence quenchers or enhancers, artefact control for HCV NS3 helicase inhibitor project, biochemical, ChemBridge library, Cy5 readout. Cy5-dT15 DNA with NS3h, fluorescence interference; actives lie on both sides; signal over control mean, under 1 quenches. hit rate 6% among 16,000. fluorescence interference ratio at 100 µM;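 active = compound fluorescence over control fluorescence at most 0.8, a quencher, or at least a set upper limit, an enhancer; inactive = ratio between 0.8 and the set upper limit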
HCV NS3h FP: HCV NS3 helicase inhibitors, primary screen, biochemical, fluorescence polarization, ChemBridge library | Hepatitis C virus NS3 helicase | NS3h Cy5-dT15 DNA binding | inhibition, % at 100 µM | hit rate 1.6% among 16,000 | AID 687043, 2013;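 active = inhibition above the average over every tested compound plus 3 SD, cut at about 40% in these data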
Numbers stand for hits; . = inactive.

SMILES	Cy5 interf NS3h	HCV NS3h FP
O=C(Nc1ccc(Br)cn1)c1cc2n(n1)C(C(F)(F)F)CC(c1ccccc1)N2 (stereo not given)	0.7	.
N/C(Cc1ccc([N+](=O)[O-])cc1)=N/OC(=O)c1cccc(Br)c1	.	.
Cc1ccc2oc(-c3cccc(NC(=O)c4ccc(-c5ccc([N+](=O)[O-])cc5C)o4)c3C)nc2c1	.	.
COc1cc(C(=O)c2cc(Br)ccc2NC(=O)COc2ccccc2)cc(OC)c1OC	.	.
c1ccc(NC2=Nc3cccc4cccc2c34)cc1	0.59	.
Cc1c(Cl)cccc1NC1CS(=O)(=O)CC1O (stereo not given)	.	.
Cc1cccc(NCCC(=O)c2cccs2)c1C	0.78	.
COc1cccc(C2=NN(C(=O)Cc3ccccc3)C(O)(C(F)(F)F)C2)c1 (stereo not given)	.	.
O=C1NC(=S)N(c2ccccc2)C(=O)/C1=C/c1ccc(Br)cc1	.	.
Cc1ccc(-c2nc3ccccn3c2NC(=O)c2ccccc2)cc1	0.78	.
CC(=O)Oc1ccc(C(=O)Nc2cccc(C(=O)NCC(C)C)c2)cc1	.	.
CCOc1ccc(NC2(c3ccccc3)C(=O)c3ccccc3C2=O)cc1	.	.
Cc1nc(Nc2nc(O)cc(=O)[nH]2)nc2c(C)cccc12	0.64	.
COc1cc(/C=C2\C(=O)NN(c3ccccc3)C2=O)ccc1OCc1ccccc1F	0.56	.
COCCCNC(=O)c1ccc(CN(c2ccccc2)S(C)(=O)=O)cc1	0.79	.
O=C(N/N=C\c1ccc(Cl)cc1)c1ccc(O)cc1	.	.
Cc1ccc(N2C(=O)CC(N3CCC(C)CC3)C2=O)cc1 (stereo not given)	1.2	.
O=C1NC(=O)C(=Cc2ccccc2OCc2ccc(F)cc2)C(=O)N1	.	.
O=C(Nc1ncc(S(=O)(=O)c2ccc([N+](=O)[O-])cc2)s1)c1cccc([N+](=O)[O-])c1	.	.
CCN1C(=O)/C(=C\c2ccc(Cl)c([N+](=O)[O-])c2)SC1=S	.	.
O=C(NC(=C(Cl)Cl)S(=O)(=O)c1ccc(Cl)cc1)c1ccccc1	0.79	.
Cc1cc(/C=C2\C(=O)NC(=O)N(c3cccc(F)c3)C2=O)c(C)n1C	.	.
O=C(COc1ccc2c(c1)oc(=O)c1ccccc12)c1ccccc1	1.4	.
O=C(Nc1ccc(NC(=O)c2cc([N+](=O)[O-])ccc2Cl)cc1)c1ccc(Br)cc1	0.54	.
CCOc1ccccc1NC(=O)c1ccc([N+](=O)[O-])cc1	.	.
SMILES	Cy5 interf NS3h	HCV NS3h FP
COC(=O)c1ccccc1NC(=O)/C=C/c1ccccc1	.	.
O=C1CC(c2ccc(Cl)cc2)CC2=C1C(c1ccccc1C(F)(F)F)Nc1ccccc1N2 (stereo not given)	.	.
Cc1ccc(OCC(=O)N2CCCc3ccccc32)c(C)c1	.	.
COc1cc(NC(=O)CC(c2ccccc2)c2ccccc2)c(OC)cc1Cl	.	.
CCc1ccc(NC(=S)NC(=O)/C=C/c2ccccc2)cc1	.	49
CCc1ccc(OCC(=O)Nc2ccc(-c3nc4ccccc4s3)c(O)c2)cc1	.	.
CC(COc1ccccc1)NC(=O)c1nn2c(C(F)(F)F)cc(-c3ccccc3)nc2c1Br (stereo not given)	0.63	.
COc1ccc(/C(C)=N\N=C2/NC(=O)C(CC(=O)Nc3cc(Cl)ccc3Cl)S2)cc1 (stereo not given)	1.2	.
CC(=O)Nc1ccc(Oc2ccccc2)cc1	.	.
CC(=C(C#N)C#N)c1ccc2c(c1)OCCO2	.	.
COc1c(Cl)ccc(Cl)c1C(=O)Nc1c(C)cccc1C(C)C	.	.
CCN(CC)c1ccc(NC(=O)CCN2C(=O)c3ccccc3C2=O)cc1	0.6	.
COc1cc(/C=C2/SC(=S)N(CC(=O)NCCCN3CCOCC3)C2=O)cc(OC)c1OC	.	.
O=C(Nc1ccc(Cl)cc1)Nc1nnc(-c2cccs2)s1	0.69	.
CCC(=O)Nc1cccc2c1C(=O)c1ccccc1C2=O	.	.
COc1ccccc1N1CCN(C(=O)c2c(Cl)cccc2Cl)CC1	.	.
O=P(c1ccccc1)(c1ccccc1)c1ccccc1O	.	.
Cc1cc([N+](=O)[O-])ccc1-c1ccc(C(=O)Nc2ccc(-c3nc4ccccc4o3)c(O)c2)o1	0.61	.
Cc1ccc(C(=O)NC(NC(=S)Nc2ccccc2)C(Cl)(Cl)Cl)cc1 (stereo not given)	.	.
O=[N+]([O-])c1ccc2c(c1)S(=O)(=O)N=C2Nc1cccc(Cl)c1	0.73	.
CCOc1ccc(N/C=C\C(=O)c2ccc3c(c2)OCO3)c([N+](=O)[O-])c1	.	.
O=C(O)C(Cc1ccccc1)N1C(=O)/C(=C/C(Cl)=C/c2ccc([N+](=O)[O-])cc2)SC1=S (stereo not given)	0.782	.
O=c1c2ccccc2nc(-c2ccccc2)n1/N=C\c1cccs1	.	.
C=CCOC(=O)C1=C(C)NC(C)=C(C(=O)OCC=C)C1c1ccc(O)c(OCC)c1	.	.
Cc1ccc[n+](CC(=O)c2ccc(-c3ccccc3)cc2)c1	.	.
SMILES	Cy5 interf NS3h	HCV NS3h FP
Cc1ccc(/C=N\NC(=O)c2ccccc2C)cc1	0.79	.
Cc1ccc(-c2nc3cc(NC(=O)C(C)C)ccc3o2)cc1	.	.
O=C(NC(=S)Nc1ccc(Cl)c(-c2nc3ccccc3o2)c1)c1ccco1	1.2	.
O=C(NCc1ccccc1)c1nn2c(c1Br)NC(c1cccs1)CC2C(F)(F)F (stereo not given)	.	.
Cc1cccc(Cl)c1NC(=O)C1CC(=O)N(c2ccc(Br)cc2)C1 (stereo not given)	.	.
COc1cc(/C=C2/SC(=S)N(CCC(=O)Nc3ccc(C(C)=O)cc3)C2=O)cc(OC)c1OC	0.634	.
O=C1NC(=S)N(c2ccc(Cl)cc2)C(=O)C1=Cc1ccsc1	.	.
Cc1ccccc1NC(=O)C(=O)NCCc1ccc(Cl)cc1	.	.
CCOC(=O)CSc1nc(C)c(Cl)c(=O)[nH]1	.	.
COC(=O)COc1ccc(C=C2C(=O)NC(=S)NC2=O)cc1OC	.	.
O=C(Nc1ccc(Cl)cc1)Nc1nnc(Cc2ccc(Cl)cc2)s1	.	.
Cc1nc2sc3c(c2c(=O)n1-n1cccc1)CCCC3	.	.
COC(=O)c1ccc(-c2ccc(/C=C3/SC(=S)N(Cc4ccccc4)C3=O)o2)cc1	.	.
COc1ccc(S(=O)(=O)N(CC(=O)Nc2ccc3c(c2)OCO3)c2ccc(C)cc2)cc1OC	.	.
CCc1ccc(OCC(=O)Nc2cccc(OC)c2)cc1	0.739	.
COc1cccc(N2C(=O)C(=O)C(=C(O)c3ccccc3)C2c2ccc([N+](=O)[O-])cc2)c1 (stereo not given)	.	.
Cc1ccc(NC(=O)C2CC2(c2ccccc2)c2ccccc2)cc1 (stereo not given)	.	.
